TEAD-YAP inh = TEAD-YAP interaction inhibition | actives 1.4% (n = 640,000) | AID 1259422 | inhibition, % at 9.12 µM | HEK-TIYL cells, TEAD-Gal4/YAP UAS-luciferase luminescence; in the data active = inhibition above about 32%;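 also: 0% = median of test compound wells and 100% = reference inhibitor wells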
FBW7 act = human FBW7 E3 ligase activation, primary screen; normalized activity (activation), % at 26.1 µM; actives 0.13% (n = 650,000); AlphaScreen FBW7–phospho-cyclin E peptide binding, activator screen; in the data active = normalized activity above about 1.9%;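 also: purified mutant Fbw7 with reduced substrate affinity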
MITF primary = inhibitors of human MITF. O75030. AlphaScreen MITF homodimerization, bead proximity signal. inhibition, % at 2.6 µM. actives 0.91% (n = 650,000). AID 1259374; in the data active = inhibition above about 50%;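 also: 0% = vehicle wells with protein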
GPR151 activ = activators of human GPR151 | actives 1% (n = 650,000) | PathHunter beta-arrestin GPR151 cells, luminescence | activation, % at 11.2 µM; in the data active = activation above about 4.9%;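 also: 0% = median of compound wells and 100% = cells with positive control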
Target sequence (Q8TDV0 whole entry, looked up): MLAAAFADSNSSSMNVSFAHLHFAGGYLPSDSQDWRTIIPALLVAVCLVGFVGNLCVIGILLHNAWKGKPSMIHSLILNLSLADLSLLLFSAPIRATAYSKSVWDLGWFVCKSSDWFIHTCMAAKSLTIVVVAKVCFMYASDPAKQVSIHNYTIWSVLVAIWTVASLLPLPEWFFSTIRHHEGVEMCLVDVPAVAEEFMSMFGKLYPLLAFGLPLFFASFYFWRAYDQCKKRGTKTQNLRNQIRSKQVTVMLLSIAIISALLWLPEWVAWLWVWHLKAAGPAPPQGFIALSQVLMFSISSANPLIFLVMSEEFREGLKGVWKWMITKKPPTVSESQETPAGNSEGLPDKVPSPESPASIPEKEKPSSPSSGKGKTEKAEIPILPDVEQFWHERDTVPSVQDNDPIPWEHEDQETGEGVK
* = called active by the depositor; . = no result shown. A selection: hits, their analogues and other compounds. The true share with any hit is near 3.5%.

SMILES	TEAD-YAP inh	FBW7 act	MITF primary	GPR151 activ
COCCn1c(=NC(=O)c2ccc(F)cc2)sc2cc(OC)c(OC)cc21	-5.8	0.2	-12.7	3.1
CNC(=O)N(C1=NCC(C)S1)c1cccc(Cl)c1 (stereo not drawn)	40.0*	-0.1	9.1	-0.8
COc1cc(OC)c(-c2c3cc(O)c(=O)cc-3oc3cc(O)c(O)cc23)cc1OC	7.8	-0.2	110.0*	-1.0
COC(=O)COc1cccc(-c2nc(Nc3ccc4[nH]ncc4c3)c3ccccc3n2)c1	3.0	-0.1	12.8	0.2
COc1ccc(NC2=C(n3nnc4ccccc43)C(=O)c3ccccc3C2=O)cc1	59.1*	-0.2	6.5	-0.6
COCCNc1ccc2ncc(-c3cccc(NS(C)(=O)=O)c3)n2n1	42.5*	0.1	-17.9	0.5
COC(=O)c1ccc(COC(=O)c2ccc(OCc3c(C)noc3C)c(OC)c2)cc1	-26.5	0.1	1.1	-0.2
Fc1ccc(OCCCN2CCNCC2)cc1	1.0	0.1	36.8	-1.0
Cc1ccc(NC(=O)COC(=O)CNS(=O)(=O)c2ccc(N)c([N+](=O)[O-])c2)cc1F	4.3	0.2	6.8	-2.1
CCOC(=O)N1CCN(C(=O)CC2(c3ccccc3Cl)CC(=O)N(C)C2=O)CC1 (stereo not drawn)	5.5	0.1	-9.2	-0.2
COc1cc(Cn2c(-c3nonc3N)nc3ccccc32)ccc1C	51.1*	-0.2	2.0	-0.7
O=C(Nc1cccc(O)c1)c1cc(-c2ccc(Cl)cc2)on1	80.6*	0.0	-9.1	-3.1
COc1cccc(Cn2c(-c3nonc3N)nc3ccccc32)c1	38.0*	0.1	9.9	0.4
N#CC1=C(N)Oc2cc(N)ccc2C1c1cccc(Br)c1 (stereo not drawn)	55.1*	0.0	11.7	1.1
CN(C)c1ccc(/C=N\NC(=O)CN2CCN(Cc3ccccc3)CC2)cc1	4.6	0.2	-4.3	0.6
O=C(Nc1ccc(O)c(-c2nc3ccccc3o2)c1)c1ccccc1I	-6.0	0.1	6.2	0.6
Cc1cccc(NC(=O)c2sc3nc(C)nc(N4CCOCC4)c3c2C)c1	-9.0	0.1	9.4	1.2
CCC(C)NC(=O)c1cc2nc(-c3ccc(Cl)c(Cl)c3)cc(C(F)(F)F)n2n1 (stereo not drawn)	2.4	-0.1	-3.8	0.7
COc1ccc(NC(=S)Nc2cccc([N+](=O)[O-])c2)cc1	-0.7	0.1	16.4	-0.5
COc1ccc(-c2cncc3ccc(C(=O)N[C@@H](C)c4ccccc4)nc23)cc1	49.5*	0.1	-12.9	-1.4
CC(=O)NC1(c2ccc(F)cc2)CCN(C(=O)C2CCCCC2)CC1	-13.4	0.1	-7.8	-1.2
CN=c1scc(-c2cccs2)n1/N=C/c1ccccc1O	95.0*	-0.1	3.6	-4.9
CCc1ccccc1-n1c(=O)oc2ccc(Cl)cc2c1=O	53.0*	-0.1	-0.5	0.3
Cc1ccc(C2=CC(c3ccc(C)cc3)n3c(nc4ccccc43)N2)cc1 (stereo not drawn)	-43.1	-0.1	0.9	1.2
O=C(Nc1cccc(-c2nc3ccccc3s2)c1)c1ccccc1	2.6	0.2	12.5	1.7
SMILES	TEAD-YAP inh	FBW7 act	MITF primary	GPR151 activ
COc1cccc2sc(Nc3nc(-c4ccncc4)cs3)nc12	44.6*	1.7	11.2	-0.2
c1cn(-c2ccc(Nc3nccc(Nc4ccc5c(c4)OCO5)n3)cc2)cn1	36.3*	-0.1	9.8	1.6
Cc1cc(Nc2ccc(N3CCOCC3)cc2)nc(Nc2ncccn2)n1	6.7	-0.1	7.1	0.2
COc1cccc(/C=N/NC(=O)COc2cccc(C)c2C)c1O	1.9	-0.1	-9.0	3.7
CCn1cc(/C=C(\NC(=O)c2ccccc2F)C(=O)NCCO)c2ccccc21	-2.3	-0.1	3.8	-0.7
COc1ccccc1CCNC(=O)NC1CC(=O)N(c2ccccc2)C1 (stereo not drawn)	-8.7	-0.2	-7.5	0.3
COc1ccc(C(=O)Nc2ncc(Cc3cccc(Cl)c3)s2)cc1OC	53.1*	0.5	8.8	1.1
Cc1cc(=O)[nH]c(Nc2ccc(Cl)cc2)n1	-8.0	-0.1	-2.8	-0.9
CC(C)[C@@H](CO)Nc1ccnc2c(-c3ccccc3F)cnn12	55.6*	0.1	10.1	2.6
CN(Cc1ccccc1)c1ccnc2c(-c3ccc(CO)cc3)cnn12	-39.2	0.2	-12.5	0.3
COc1ccc(C2C(C(C)=O)=C(C)N=c3s/c(=C/c4ccc(OCc5cccc6ccccc56)cc4)c(=O)n32)cc1 (stereo not drawn)	5.2	-0.1	2.6	1.5
COc1ccc(NC2=CC(=O)NC2)cc1	-4.9	0.2	10.1	-0.7
Cn1c(N)c(C(=O)COc2cccc(Br)c2)c(=O)n(C)c1=O	4.2	-0.2	19.1	-0.3
COc1ccccc1/C=C/c1nn2c(-c3ccccc3OC)nnc2s1	53.6*	-0.2	-2.7	2.4
O=C(Nc1cnc2ccccc2c1)c1ccccc1Cl	77.6*	-0.1	-15.1	-6.0
COc1ccc(CC(=O)Nc2ccc(C)c(C)c2)cc1OC	7.7	-0.1	1.9	1.2
COc1ccc(C2=Nn3c(nnc3-c3cccc(F)c3)SC2)cc1	63.8*	0.9	8.5	-1.0
Cc1ccccc1-n1c(O)c(/C=C2\C=CC=N2)c(=O)[nH]c1=O	57.0*	0.2	9.4	-2.1
O=C1CCCC2=C1C(c1ccc(O)c(Br)c1)C1=C(CCCC1=O)O2	44.7*	0.3	16.7	0.1
COc1ccc(/C=C/c2ccc3cccc(OC(C)=O)c3n2)cc1OC(C)=O	75.2*	0.0	16.6	-4.4
CC(=O)N1CCSc2cc(S(=O)(=O)Nc3ccc(C(C)C)cc3)ccc21	-10.2	-0.3	-10.1	0.3
C[C@H]1O[C@@H](O[C@H]2[C@@H](O)C[C@H](O[C@H]3[C@@H](O)C[C@H](O[C@H]4CC[C@@]5(C)[C@H](CC[C@@H]6[C@@H]5C[C@@H](O)[C@]5(C)[C@@H](C7=CC(=O)OC7)CC[C@]65O)C4)O[C@@H]3C)O[C@@H]2C)C[C@H](O)[C@@H]1O	.	0.1	7.7	0.2
COc1ccccc1-c1cnc2ccc(NCc3cc(OC)c(OC)c(OC)c3)nn12	58.8*	0.0	12.3	-0.7
COc1cccc(C(=O)NCCCc2ccccc2)c1OC	-27.8	0.1	20.1	-0.3
COc1cc2nc(Nc3nc4ccccc4n3C)nc(NC3CC3)c2cc1OC	10.9	3.6*	18.9	-1.2
SMILES	TEAD-YAP inh	FBW7 act	MITF primary	GPR151 activ
COc1ccccc1CNc1ccc(C(=O)Nc2ccc(C(C)C)cc2)cc1[N+](=O)[O-]	-8.2	-0.1	-1.5	-0.1
Cc1cccc(C(=O)OCc2nc3ccccc3s2)c1O	-35.5	0.1	12.1	-2.3
Oc1ccc(-c2cnc3ccc(NCc4ccc(F)cc4)nn23)cc1	40.2*	-0.1	-18.0	0.4
CC(=O)c1ccc(Sc2nnnn2-c2ccccc2)c([N+](=O)[O-])c1	33.2*	0.2	4.2	-1.7
Nc1cccc2c1C(=O)c1c(oc3c1ccc1ccccc13)C2=O	78.3*	-0.3	-2.8	-1.6
Fc1ccccc1-c1n[nH]c(=S)n1-c1ccccc1	-28.7	0.1	-8.3	0.3
O=C(CCCc1ccccc1)c1ccc2c(c1)OCCO2	90.7*	0.1	6.7	-3.8
COC(=O)CNC(=O)C1CCCN1C(=O)CNC(=O)OCc1ccccc1 (stereo not drawn)	3.2	0.1	22.1	-1.7
